Assay results reported in PubChem BioAssay (Tox21).
Inconclusive results are not listed. Calls of active or inactive are those of the source. Unless noted, calls follow the shape of the dose curve; as a rule, active = well fitted curve in the direction sought with a large enough effect in the repeat runs; inconclusive = weak or mixed curves; inactive = no such curve, though single readings can be large; an effect the other way counts as inactive or inconclusive.

How the values were obtained:
[1] = qHTS assay to identify small molecule antagonists of the estrogen related receptor (ERR) signaling pathway from Tox21 library - cell viability counter screen (AID 1224834); also: nearly all actives have a fitted effect of over 30% in size; also: potency is read from the fitted curve at half-maximal effect
Method in brief: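 ERR reporter cells were plated 6 h before compound addition, then exposed to test compounds in DMSO for 17.5 h at 37 C. Viability was read as CellTiter-Fluor fluorescence after a 30-minute incubation at 37 C.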

[2] = target: Luciferin 4-monooxygenase (Photinus pyralis) (UniProt P08659); assay: qHTS assay to identify small molecule inhibitors of firefly luciferase (AID 1224835); also: series mostly up to about 120 µM; nearly all actives have a fitted effect of over 25% in size
Method in brief: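 Quantitative HTS format; KM concentrations of both substrates. Purified P. pyralis FLuc activity quantified from luminescence images.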

[3] = qHTS assay to identify small molecule agonists of the constitutive androstane receptor (CAR) signaling pathway - cell viability counter screen (AID 1224836); also: nearly all actives have a fitted effect of over 45% in size; also: potency is read from the fitted curve at half-maximal effect; as to viability change, negative = cytotoxic: series mostly up to about 92 µM
Method in brief: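 HepG2 cells stably carrying hCAR and a CYP2B6-2.2kb reporter; 15-concentration compounds plus PK11195 (final 0.75 uM), 23 hr at 37 C/5% CO2. Viability read by CellTiter-Fluor fluorescence.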

[4] = qHTS assay to identify small molecule antagonists of the constitutive androstane receptor (CAR) signaling pathway - cell viability counter screen (AID 1224837); also: nearly all actives have a fitted effect of over 45% in size; also: potency is read from the fitted curve at half-maximal effect; as to activity change, negative = cytotoxicity: series mostly up to about 92 µM
Method in brief: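 HepG2 cells stably expressing hCAR and a CYP2B6-2.2kb reporter were plated and pre-incubated 4 hr at 37 C/5% CO2, then given compounds at 15 concentrations plus 50 nM CITCO (final). After 23 hr, viability was read by CellTiter-Fluor fluorescence.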

[5] = target: Nuclear receptor subfamily 1 group I member 3 (Homo sapiens) (UniProt Q14994); assay: qHTS assay to identify small molecule antagonists of the constitutive androstane receptor (CAR) signaling pathway (AID 1224838); also: nearly all actives have a fitted effect of over 40% in size; also: potency is read from the fitted curve at half-maximal effect
Method in brief: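 HepG2 cells stably co-transfected with hCAR and a CYP2B6-2.2kb luciferase reporter were seeded 4 h before compound addition at 15 concentrations. Cells were stimulated with 50 nM CITCO (final) for 24 h at 37 C; luciferase luminescence was then read.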

[6] = target: Nuclear receptor subfamily 1 group I member 3 (Homo sapiens) (UniProt Q14994); assay: qHTS assay to identify small molecule agonists of the constitutive androstane receptor (CAR) signaling pathway (AID 1224839); also: nearly all actives have a fitted effect of over 15% in size; also: potency is read from the fitted curve at half-maximal effect;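 as to activation: HepG2 cells stably carrying human CAR and a CYP2B6 luciferase reporter; series mostly up to about 92 µM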
Method in brief: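 HepG2 cells stably co-transfected with hCAR and a CYP2B6-2.2kb luciferase reporter; compounds at 15 concentrations with 0.75 uM PK11195 present. After 24 hr at 37 C, luciferase read by ONE-Glo luminescence.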

[7] = qHTS assay to identify small molecule antagonists of the estrogen related receptor signaling pathway with the pleiotropic PPARgamma coactivator (PGC) from Tox21 10K library - cell viability counter screen (AID 1224840; active = well fitted cell-killing curve with a large enough effect in the repeat runs, not every such curve was filed as active; also: nearly all actives have a fitted effect of over 40% in size; also: potency is read from the fitted curve at half-maximal effect)
Method in brief: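 PGC/ERR cells were seeded at 2,000 cells/well and left 6 hours at 37 C/5% CO2 before pin-tool addition of compounds in DMSO. After 17.5 hours at 37 C, CellTiter-Fluor was added and fluorescence read 30 minutes later.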

[8] = qHTS assay to identify small molecule antagonists of the estrogen related receptor signaling pathway with the pleiotropic PPARgamma coactivator (PGC) from Tox21 10K library (AID 1224841; call rule not given here; also: actives are mostly falling curves and most rising ones were filed inactive; nearly all actives have a fitted effect of over 50% in size; also: potency is read from the fitted curve at half-maximal effect; as to activity, negative = inhibition: series mostly up to about 92 µM)
Method in brief: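 PGC/ERR reporter cells were seeded at 2,000 cells/well and held 6 hours at 37 C/5% CO2 before pin-tool addition of compounds in DMSO. After 18 hours at 37 C, One-Glo was added and luminescence read after 30 minutes at room temperature.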

[9] = qHTS assay to identify small molecule agonists of the estrogen related receptor signaling pathway with the pleiotropic PPARgamma coactivator (PGC) from Tox21 10K library (AID 1224842); also: nearly all actives have a fitted effect of over 15% in size
Method in brief: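 PGC/ERR reporter cells (NTP line) were seeded 2,000 per well, rested 6 h at 37 C/5% CO2, then pin-dosed with compounds in DMSO for 18 h at 37 C; luciferase read by One-Glo luminescence after 30 min at room temperature.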

[10] = target: Thyrotropin receptor (Homo sapiens) (UniProt P16473); assay: qHTS assay to identify small molecule agonists of the thyroid stimulating hormone receptor (TSHR) signaling pathway (AID 1224843; calls by dose curve; also: nearly all actives have a fitted effect of over 45% in size)
Method in brief: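 TSHR-expressing HEK293 cells (800 per well) were exposed to compounds for 30 min at room temperature. cAMP was then detected by HTRF competition with cAMP-d2 and anti-cAMP cryptate, read after 1 h at room temperature. Fifteen concentrations, triplicate.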
% is scaled to controls: 0 for no effect and ±100 for the full control effect.

Sequence of Luciferin 4-monooxygenase (Photinus pyralis) (P08659 whole entry, looked up): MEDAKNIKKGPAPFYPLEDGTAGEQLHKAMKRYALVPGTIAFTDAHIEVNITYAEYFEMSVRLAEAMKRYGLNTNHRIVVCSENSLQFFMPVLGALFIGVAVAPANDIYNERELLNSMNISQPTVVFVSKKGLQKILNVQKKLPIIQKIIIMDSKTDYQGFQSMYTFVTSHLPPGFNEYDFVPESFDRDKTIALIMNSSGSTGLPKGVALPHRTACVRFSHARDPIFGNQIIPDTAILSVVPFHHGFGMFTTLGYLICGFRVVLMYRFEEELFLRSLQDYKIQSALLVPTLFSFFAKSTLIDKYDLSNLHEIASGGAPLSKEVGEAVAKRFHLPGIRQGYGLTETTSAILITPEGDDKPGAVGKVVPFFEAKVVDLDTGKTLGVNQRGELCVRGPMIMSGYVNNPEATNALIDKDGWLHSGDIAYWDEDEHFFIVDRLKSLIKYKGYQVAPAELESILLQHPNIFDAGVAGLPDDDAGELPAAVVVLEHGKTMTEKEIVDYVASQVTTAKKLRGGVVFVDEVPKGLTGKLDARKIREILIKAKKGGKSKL
Sequence of Thyrotropin receptor (Homo sapiens) (P16473 whole entry, looked up): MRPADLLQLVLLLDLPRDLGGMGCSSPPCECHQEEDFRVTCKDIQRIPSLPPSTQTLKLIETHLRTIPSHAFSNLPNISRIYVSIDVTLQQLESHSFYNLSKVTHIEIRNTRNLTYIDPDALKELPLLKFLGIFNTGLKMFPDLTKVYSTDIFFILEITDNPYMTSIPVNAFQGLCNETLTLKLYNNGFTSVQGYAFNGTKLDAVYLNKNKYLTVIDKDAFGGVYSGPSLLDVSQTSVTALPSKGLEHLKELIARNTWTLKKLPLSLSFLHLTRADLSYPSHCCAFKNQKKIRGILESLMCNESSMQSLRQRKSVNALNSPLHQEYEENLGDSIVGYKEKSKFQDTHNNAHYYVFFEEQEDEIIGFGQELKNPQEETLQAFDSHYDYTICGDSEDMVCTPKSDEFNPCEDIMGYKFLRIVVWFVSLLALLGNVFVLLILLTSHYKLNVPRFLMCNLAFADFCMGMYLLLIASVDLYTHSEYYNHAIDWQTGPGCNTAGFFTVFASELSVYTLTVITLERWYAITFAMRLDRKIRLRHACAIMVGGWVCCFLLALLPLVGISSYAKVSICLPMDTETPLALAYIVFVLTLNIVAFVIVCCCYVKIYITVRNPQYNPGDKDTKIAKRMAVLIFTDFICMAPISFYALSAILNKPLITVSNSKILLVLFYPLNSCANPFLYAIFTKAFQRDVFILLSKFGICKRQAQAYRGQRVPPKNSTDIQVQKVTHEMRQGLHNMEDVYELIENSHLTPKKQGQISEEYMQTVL
Sequence of Nuclear receptor subfamily 1 group I member 3 (Homo sapiens) (Q14994 whole entry, looked up): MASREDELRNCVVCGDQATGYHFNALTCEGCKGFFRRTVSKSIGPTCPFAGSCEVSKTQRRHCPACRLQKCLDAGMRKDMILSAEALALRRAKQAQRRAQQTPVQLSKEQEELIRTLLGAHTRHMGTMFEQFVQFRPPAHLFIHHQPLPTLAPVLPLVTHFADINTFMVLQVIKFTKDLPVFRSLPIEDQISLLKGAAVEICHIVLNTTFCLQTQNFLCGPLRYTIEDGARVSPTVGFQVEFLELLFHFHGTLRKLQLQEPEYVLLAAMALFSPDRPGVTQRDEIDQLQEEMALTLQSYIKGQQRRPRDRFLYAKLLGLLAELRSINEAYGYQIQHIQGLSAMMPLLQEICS

OC[C@H]1O[C@@H](OCCc2ccc(O)cc2)[C@H](O)[C@@H](O)[C@@H]1O
inactive: Potency [1] | Potency [2] | Potency [3] | Potency [4] | Potency [5] | Potency [6] | Potency [7] | Potency [8] | Potency [9]

CCCCCCCCCc1ccc(OCCOCCO)cc1
active: Potency [1] 10.2 µM | Potency [3] 6.44 µM | Potency [4] 5.74 µM | Potency [7] 10.2 µM
inactive: Potency [2] | Potency [5] | Potency [6]

Nc1cccc([N+](=O)[O-])c1
inactive: Potency [1] | Potency [2] | Potency [3] | Potency [4] | Potency [5] | Potency [6] | Potency [7] | Potency [8] | Potency [9]

O=C1CCC(=O)O1
inactive: Potency [1] | Potency [2] | Potency [3] | Potency [4] | Potency [5] | Potency [6] | Potency [7] | Potency [8] | Potency [9]

CNC(=O)CN(CCN(CCN(CC(=O)[O-])CC(=O)NC)CC(=O)[O-])CC(=O)[O-].O.[Gd+3]
inactive: Potency [1] | Potency [2] | Potency [3] | Potency [4] | Potency [5] | Potency [6] | Potency [7]

C=C1[C@H]2CC[C@@H]3[C@H]2C(C)(C)CCC[C@]13C
inactive: Potency [1] | Potency [2] | Potency [3] | Potency [4] | Potency [5] | Potency [6] | Potency [7]

CC(C)(COC(=O)c1ccccc1)COC(=O)c1ccccc1
inactive: Potency [1] | Potency [2] | Potency [3] | Potency [4] | Potency [5] | Potency [6]

CC1=CC=C(C(C)C)CC1
inactive: Potency [1] | Potency [2] | Potency [3] | Potency [4] | Potency [5] | Potency [6] | Potency [7]

Cc1ncc(CO)c(C=O)c1O
inactive: Potency [1] | Potency [2] | Potency [3] | Potency [4] | Potency [5] | Potency [6] | Potency [7] | Potency [8] | Potency [9] | Potency [10]

CN(C)c1ccc(CCO)cc1
inactive: Potency [1] | Potency [2] | Potency [3] | Potency [4] | Potency [6] | Potency [7] | Potency [10]
active: Potency [5] 27.1 µM

Nc1ccccc1S(=O)(=O)c1ccccc1
inactive: Potency [1] | Potency [2] | Potency [3] | Potency [4] | Potency [5] | Potency [7] | Potency [9] | Potency [10]
active: Potency [6] 68.6 µM

CC[N+]1(CC)CCC(=C(c2ccccc2)c2ccccc2)C1C (stereo unspecified)
inactive: Potency [1] | Potency [2] | Potency [3] | Potency [4] | Potency [5] | Potency [6] | Potency [7] | Potency [10]

CCCCNc1ccc(C(=O)OCCOCCOCCOCCOCCOCCOCCOCCOCCOC)cc1
inactive: Potency [1] | Potency [2] | Potency [3] | Potency [4] | Potency [5] | Potency [6] | Potency [7] | Potency [8] | Potency [9] | Potency [10]

CCN(CC)CCNC(=O)c1cc(Br)c(N)cc1OC
inactive: Potency [1] | Potency [2] | Potency [3] | Potency [4] | Potency [5] | Potency [6] | Potency [7] | Potency [8] | Potency [9] | Potency [10]

CC(C)(C)Cl
inactive: Potency [1] | Potency [2] | Potency [3] | Potency [4] | Potency [5] | Potency [6] | Potency [7] | Potency [10]

C#Cc1cccc(Nc2ncnc3cc(OCCOC)c(OCCOC)cc23)c1
active: Potency [1] 8.41 µM | Potency [6] 7.5 µM | Potency [8] 8.41 µM
inactive: Potency [2] | Potency [3] | Potency [4] | Potency [5] | Potency [7] | Potency [9] | Potency [10]

Nc1cc(C(=O)O)c(O)c(S(=O)(=O)O)c1
inactive: Potency [1] | Potency [2] | Potency [3] | Potency [4] | Potency [5] | Potency [6] | Potency [7] | Potency [8] | Potency [9] | Potency [10]

O=C(O)CNCC(=O)O
inactive: viability change, negative = cytotoxic [1] 2.9% [at 8.39 µM] | activity change, negative = inhibition [2] 2.59% [at 10.5 µM] | viability change, negative = cytotoxic [3] 4.87% [at 8.39 µM] | activity change, negative = cytotoxicity [4] 2.11% [at 8.39 µM] | activity, negative = inhibition [5] 15.5% [at 8.39 µM] | activation [6] -0.889% [at 8.39 µM] | viability change, negative = cytotoxic [7] 0.614% [at 8.39 µM] | activation [10] 4.36% [at 8.39 µM]

COCCCN1CCC(NC(=O)c2cc(Cl)c(N)c3c2OCC3)CC1
inactive: Potency [1] | Potency [2] | Potency [3] | Potency [4] | Potency [5] | Potency [6] | Potency [7] | Potency [8] | Potency [9] | Potency [10]

Nc1ccc(S(=O)(=O)Nc2ccccc2)cc1
inactive: Potency [1] | Potency [2] | Potency [3] | Potency [4] | Potency [5] | Potency [6] | Potency [7] | Potency [10]

CC(C)(O)c1ccc(CNC(=O)c2cccnc2Oc2ccc(F)cc2)cc1
inactive: Potency [1] | Potency [2] | Potency [3] | Potency [4] | Potency [5] | Potency [7] | Potency [9] | Potency [10]
active: Potency [6] 27.3 µM | Potency [8] 48.6 µM

CCC(=O)O[C@]1(C(=O)CCl)[C@@H](C)C[C@H]2[C@@H]3CCC4=CC(=O)C=C[C@]4(C)[C@@]3(F)[C@@H](O)C[C@@]21C
inactive: Potency [1] | Potency [2] | Potency [3] | Potency [4] | Potency [5] | Potency [6] | Potency [7] | Potency [8] | Potency [9] | Potency [10]

CCCCCCCC/C=C\CCCCCCCC(=O)OCC
inactive: Potency [1] | Potency [2] | Potency [3] | Potency [4] | Potency [5] | Potency [6] | Potency [7] | Potency [8] | Potency [9] | Potency [10]

CC1CCC(=O)C1=O (stereo unspecified)
inactive: Potency [1] | Potency [2] | Potency [3] | Potency [4] | Potency [5] | Potency [6] | Potency [7] | Potency [10]

CCCCCCCCCOS(=O)(=O)O
inactive: Potency [1] | Potency [2] | Potency [3] | Potency [4] | Potency [5] | Potency [6] | Potency [7] | Potency [10]
